Results taken from PubChem BioAssay (NCATS).
Results filed as inconclusive are left out. Calls of active or inactive are those of the source. Unless noted, the call rests on the fitted dose curve; in most records, active means well fitted curve in the direction sought with a large enough effect; inconclusive means small, poorly fitted or top-dose-only effect, or another doubt; inactive means no such curve, though single readings can be large; an effect the other way counts as inactive or inconclusive.

Assays:
[1] = target: Alpha-galactosidase (Coffea arabica) (UniProt Q42656); assay: Counterscreen for Glucocerebrosidase Inhibitors: qHTS Assay for Coffee Bean alpha-Galactosidase at pH 4.5 (AID 957); further: series mostly up to about 77 µM
Outline: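 Fluorogenic read-out: 4-methylumbelliferone at Ex 365/Em 440 nm after NaOH/glycine stop (pH 10). Enzyme 2 nM, 4-MU-alpha-galactoside 80 uM, citrate buffer pH 4.5, 20 min RT; normalized to no-enzyme and enzyme controls.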

[2] = target: Alpha-galactosidase (Coffea arabica) (UniProt Q42656); assay: Counterscreen for Glucocerebrosidase Inhibitors: qHTS Assay for Coffee Bean alpha-Galactosidase at pH 5.9 (AID 998)
Outline: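 In 50 mM citric acid pH 5.9 with 0.005% Tween-20, coffee bean enzyme hydrolyses 80 uM 4-MU alpha-D-galactopyranoside over 20 min at RT. Activity is normalized to controls; AC50 comes from Hill-modelled concentration-response data.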

[3] = Validation screen for inhibitors of Lassa infection (AID 463096; calls by dose curve)
[4] = qHTS for Inhibitors of the Functional Ribonucleoprotein Complex (vRNP) of Lassa (LASV) Arenavirus: LASV Primary Screen - GLuc reporter signal (AID 1347082; calls by dose curve; tested in HEK293 reporter line; further: series mostly up to about 57 µM; nearly all actives have a fitted effect of over 60% in size)
[5] = qHTS for Inhibitors of the Functional Ribonucleoprotein Complex (vRNP) of Lassa (LASV) Arenavirus: Viability assay - alamar blue signal for LASV Primary Screen (AID 1347083; calls by dose curve; tested in HEK293 reporter line; further: series mostly up to about 57 µM; nearly all actives have a fitted effect of over 80% in size)
[6] = qHTS for Inhibitors of the Functional Ribonucleoprotein Complex (vRNP) of Lymphocytic Choriomeningitis Arenaviruses (LCMV): Viability assay - alamar blue signal for LCMV Primary Screen (AID 1347085; calls by dose curve; tested in HEK293 reporter line; further: series mostly up to about 57 µM; nearly all actives have a fitted effect of over 80% in size)
[7] = target: Nucleoprotein (Lymphocytic choriomeningitis virus (strain Armstrong)) (UniProt P09992); assay: qHTS for Inhibitors of the Functional Ribonucleoprotein Complex (vRNP) of Lymphocytic Choriomeningitis Arenaviruses (LCMV): LCMV Primary Screen - GLuc reporter signal (AID 1347086; calls by dose curve; further: series mostly up to about 57 µM; nearly all actives have a fitted effect of over 70% in size)
[8] = target: M-phase phosphoprotein 8 (Homo sapiens) (UniProt Q99549); assay: qHTS Validation Assay for Inhibitors for MPP8 Chromodomain Interactions with Methylated Histone Tails (AID 488949);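 further: AlphaScreen signal from MPP8 chromodomain bound to biotinylated H3K9me3 peptide; top concentration of the series differs between compounds; nearly all actives have a fitted effect of over 55% in size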
Outline: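 AlphaScreen read-out: streptavidin donor and nickel chelate acceptor beads (final 10 ug/mL), 30 min in the dark at RT. Complex of 50 nM MPP8 and 50 nM b-H3(1-18)K9me3 peptide had been exposed to compounds for 30 min beforehand.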

[9] = Inducers of the Endoplasmic Reticulum Stress Response (ERSR) in human glioma: Validation (AID 504836)
Outline: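 Stably transfected U87-MG human glioma cells carrying a GRP78-based luminescent sensor were seeded at 1000 cells/well, pin-dosed with compounds and incubated 16 h. Luciferase reagent was then added, and end-point luminescence was read after 10 min at room temperature.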

[10] = target: Arylsulfatase A (Homo sapiens) (UniProt P15289); assay: qHTS screen for enhancers of Arylsulfatase A (ASA1): LOPAC Validation Assay (AID 720538)
Outline: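 Read-out: fluorescence at Ex=525/Em=598 nm after 1N NaOH final stop. Patient fibroblasts carrying ASA-I179S had 48h compound exposure, then 14h room-temperature pNCS hydrolysis (0.5mM final) in lysis buffer. Signal increase = enhanced activity.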

[11] = Quantitative high throughput screen for delayed death inhibitors of the malarial parasite plastid, 48 hour incubation (AID 488752); further: potency means the concentration at half of the fitted maximal effect; nearly all actives have a fitted effect of over 65% in size
Outline: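 Luciferase-expressing P. falciparum in RBCs, 2% Hct, 0.1% parasitemia final; RPMI 1640 + 0.5% Albumax; 48 h, 37 C, 5% CO2; luminescence readout, signal drop = growth inhibition.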

Measured: Potency

Nucleoprotein (Lymphocytic choriomeningitis virus (strain Armstrong)), sequence (P09992 whole entry, looked up): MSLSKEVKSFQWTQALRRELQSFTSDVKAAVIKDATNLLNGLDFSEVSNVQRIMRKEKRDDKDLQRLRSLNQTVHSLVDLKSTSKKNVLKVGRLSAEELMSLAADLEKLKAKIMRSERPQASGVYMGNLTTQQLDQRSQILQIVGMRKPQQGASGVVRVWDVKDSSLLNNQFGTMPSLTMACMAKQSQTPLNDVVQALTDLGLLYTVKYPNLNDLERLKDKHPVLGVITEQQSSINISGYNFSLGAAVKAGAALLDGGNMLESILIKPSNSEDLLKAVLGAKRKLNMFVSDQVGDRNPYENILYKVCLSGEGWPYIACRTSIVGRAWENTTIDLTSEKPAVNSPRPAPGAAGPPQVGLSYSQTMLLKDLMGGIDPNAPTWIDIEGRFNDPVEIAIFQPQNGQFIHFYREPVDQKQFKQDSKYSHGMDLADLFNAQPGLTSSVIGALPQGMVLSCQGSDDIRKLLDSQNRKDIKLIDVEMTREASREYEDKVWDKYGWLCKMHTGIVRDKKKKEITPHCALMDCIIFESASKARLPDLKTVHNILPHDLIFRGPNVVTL
Alpha-galactosidase (Coffea arabica), sequence (Q42656 whole entry, looked up): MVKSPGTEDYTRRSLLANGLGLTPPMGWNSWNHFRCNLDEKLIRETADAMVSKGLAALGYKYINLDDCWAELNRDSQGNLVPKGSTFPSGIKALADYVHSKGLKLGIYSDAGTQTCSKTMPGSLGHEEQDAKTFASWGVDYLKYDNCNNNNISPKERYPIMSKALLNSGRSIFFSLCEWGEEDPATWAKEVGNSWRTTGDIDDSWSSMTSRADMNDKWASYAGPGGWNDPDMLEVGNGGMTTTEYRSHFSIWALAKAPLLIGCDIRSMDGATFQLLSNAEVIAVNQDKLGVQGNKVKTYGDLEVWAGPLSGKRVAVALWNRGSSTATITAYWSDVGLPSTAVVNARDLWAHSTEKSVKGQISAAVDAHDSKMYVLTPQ
M-phase phosphoprotein 8 (Homo sapiens), sequence (Q99549 whole entry, looked up): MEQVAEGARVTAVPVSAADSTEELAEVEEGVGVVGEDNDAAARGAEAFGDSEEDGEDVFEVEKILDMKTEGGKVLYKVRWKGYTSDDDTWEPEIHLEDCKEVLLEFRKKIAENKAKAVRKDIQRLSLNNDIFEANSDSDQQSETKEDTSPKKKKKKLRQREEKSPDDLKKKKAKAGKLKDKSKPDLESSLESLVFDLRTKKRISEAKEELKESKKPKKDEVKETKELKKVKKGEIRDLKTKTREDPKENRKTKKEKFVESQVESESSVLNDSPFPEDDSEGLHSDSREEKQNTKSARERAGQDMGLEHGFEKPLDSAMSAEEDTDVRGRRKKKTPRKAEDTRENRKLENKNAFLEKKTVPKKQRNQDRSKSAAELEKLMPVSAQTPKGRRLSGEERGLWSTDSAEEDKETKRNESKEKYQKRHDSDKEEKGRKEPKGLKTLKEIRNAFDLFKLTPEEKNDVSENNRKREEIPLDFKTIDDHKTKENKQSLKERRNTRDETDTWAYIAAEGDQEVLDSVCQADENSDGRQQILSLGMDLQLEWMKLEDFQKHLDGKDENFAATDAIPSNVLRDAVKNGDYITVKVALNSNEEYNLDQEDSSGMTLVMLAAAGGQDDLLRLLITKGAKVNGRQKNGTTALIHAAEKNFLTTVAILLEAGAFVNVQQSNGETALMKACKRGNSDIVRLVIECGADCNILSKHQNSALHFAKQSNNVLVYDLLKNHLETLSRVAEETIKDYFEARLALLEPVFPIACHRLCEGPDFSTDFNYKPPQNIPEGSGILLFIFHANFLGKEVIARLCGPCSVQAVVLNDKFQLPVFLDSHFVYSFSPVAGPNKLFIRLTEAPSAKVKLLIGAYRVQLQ
Arylsulfatase A (Homo sapiens), sequence (P15289 whole entry, looked up): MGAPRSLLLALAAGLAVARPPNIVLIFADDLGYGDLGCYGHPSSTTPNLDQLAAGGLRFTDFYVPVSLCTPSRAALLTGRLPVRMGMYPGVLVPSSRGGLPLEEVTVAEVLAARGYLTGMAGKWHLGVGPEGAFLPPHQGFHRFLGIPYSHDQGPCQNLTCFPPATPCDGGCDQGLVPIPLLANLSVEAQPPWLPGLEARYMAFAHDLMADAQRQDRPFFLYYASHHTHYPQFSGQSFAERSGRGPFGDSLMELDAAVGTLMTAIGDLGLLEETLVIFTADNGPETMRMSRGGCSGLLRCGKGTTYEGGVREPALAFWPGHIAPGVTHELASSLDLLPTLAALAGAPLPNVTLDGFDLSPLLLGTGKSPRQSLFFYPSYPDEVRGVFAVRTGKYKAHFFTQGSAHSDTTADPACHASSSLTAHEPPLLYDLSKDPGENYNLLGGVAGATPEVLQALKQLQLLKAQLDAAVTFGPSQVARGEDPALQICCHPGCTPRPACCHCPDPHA

O=C(O)C1CCNCC1
not listed: [8] | [9] | [10] | [11]
inactive: all other assays above

C[C@]12C=CC(=O)C=C1CC[C@@H]1C2=CC[C@]2(C)[C@@H](C(=O)CN3CCN(c4cc(N5CCCC5)nc(N5CCCC5)n4)CC3)CC[C@@H]12
not listed: [1] | [2] | [3] | [11]
inactive: all other assays above

CN1CCc2cc(Cl)c(O)cc2[C@@H](c2ccccc2)C1
inactive: [9] | [4] | [5] | [6] | [7]

CCc1c(C(=O)NCCc2ccc(N3CCCCC3)cc2)[nH]c2ccc(Cl)cc12
inactive: [9] | [4] | [5] | [6] | [7]

N.N.O=C(O)C1(C(=O)O)CCC1.[Pt]
not listed: [8] | [9] | [10] | [11]
inactive: all other assays above

O=C(O)c1cc(=O)cc(C(=O)O)[nH]1
not listed: [1] | [8] | [10] | [11]
inactive: all other assays above

Cc1ccc([N+](=O)[O-])cc1S(=O)(=O)N(C)C
not listed: [8] | [9] | [10] | [11]
inactive: all other assays above

Nc1ncnc2c1ncn2[C@@H]1O[C@H](COP(=O)(O)CP(=O)(O)OP(=O)(O)O)[C@@H](O)[C@H]1O
inactive: [8] | [9] | [4] | [5] | [6] | [7]

C=C1C[C@@]23CC[C@H]4[C@@](C)(CCC[C@@]4(C)C(=O)O)[C@@H]2CC[C@]1(O)C3
inactive: [9] | [4] | [5] | [6] | [7]

CN1CCc2cccc3c2C1Cc1ccc(O)c(O)c1-3 (centres undefined)
inactive: [9] | [4] | [5] | [6] | [7]
active: [11] 3.7 µM

N=C(N)c1ccc(N)cc1
not listed: [1] | [8] | [10] | [11]
inactive: all other assays above

N[C@@H](Cc1cnc[nH]1)C(=O)O
not listed: [8] | [9] | [10] | [11]
inactive: all other assays above

O=C(O)CCC/C=C\C[C@@H]1[C@@H](/C=C/[C@H](O)C2Cc3ccccc3C2)[C@@H](F)C[C@@H]1O
inactive: [9] | [4] | [5] | [6] | [7]

C[N+](C)(C)CCOP(=O)(O)OP(=O)([O-])OC[C@H]1O[C@@H](n2ccc(N)nc2=O)[C@H](O)[C@@H]1O
inactive: [9] | [4] | [5] | [6] | [7]

CC(C)(C)[C@]1(O)CCN2C[C@H]3c4ccccc4CCc4cccc(c43)[C@@H]2C1
inactive: [9] | [4] | [5] | [6] | [7]

NC[C@@H]1O[C@H](c2ccccc2)Cc2c1ccc(O)c2O
inactive: [9] | [4] | [5] | [6] | [7]

O=c1ccn([C@@H]2O[C@H](COP(=O)(O)OP(=O)(O)O)[C@@H](O)[C@H]2O)c(=O)[nH]1
inactive: [9] | [4] | [5] | [6] | [7]

CN(C)c1ccc(/C=C2\C(=O)Nc3ccccc32)cc1
inactive: [9] | [4] | [5] | [6] | [7]

Oc1cc2c(c(Cl)c1O)CCNCC2c1ccccc1 (centres undefined)
inactive: [9] | [4] | [5] | [6] | [7]

C[C@](Cc1ccc(O)c(O)c1)(NN)C(=O)O
inactive: [9] | [4] | [5] | [6] | [7]

Nc1nc(Nc2ccccc2)nc2c1ncn2[C@@H]1O[C@H](CO)[C@@H](O)[C@H]1O
inactive: [9] | [4] | [5] | [6] | [7]

COC(=O)C1=CO[C@@H](O)[C@@H]2C(CO)=CC[C@H]12
inactive: [9] | [4] | [5] | [6] | [7]

N[C@H](C(=O)O)[C@H](Cc1ccccc1)C(=O)O
inactive: [9] | [4] | [5] | [6] | [7]

C[C@H]1O[C@@H](n2cc(F)c(=O)[nH]c2=O)[C@H](O)[C@H]1O
inactive: [9] | [4] | [5] | [6] | [7]

CSc1nc(N)c2ncn([C@@H]3O[C@H](COP(=O)(O)OP(=O)(O)OP(=O)(O)O)[C@@H](O)[C@H]3O)c2n1
inactive: [9] | [4] | [5] | [6] | [7]

NC(=O)C1=CN(C2OC(COP(=O)(O)OP(=O)(O)OC[C@H]3O[C@@H](n4cnc5c(N)ncnc54)[C@H](OP(=O)(O)O)[C@@H]3O)C(O)C2O)C=CC1 (some centres undefined)
inactive: [9] | [4] | [5] | [6] | [7]

Cc1nn(-c2ccccc2)c(C)c1/C=N/N1CCN(Cc2ccccc2)CC1
inactive: [9] | [4] | [5] | [6] | [7]

CCCC1(C)C(C#N)(C#N)C1(C#N)C#N
inactive: [9] | [4] | [5] | [6] | [7]

CN1Cc2sccc2C(c2ccc(O)c(O)c2)C1 (centres undefined)
inactive: [9] | [4] | [5] | [6] | [7]

O=c1[nH]c(=S)[nH]c(-c2ccccc2)c1Cc1c(O)ccc2ccccc12
inactive: [9] | [4] | [5] | [6] | [7]

Nc1ncnc2c1nc(Sc1ccc(Cl)cc1)n2[C@H]1OC2COP(=O)(O)O[C@@H]2C1O (some centres undefined)
inactive: [9] | [4] | [5] | [6] | [7]

Cc1nc2n(c(=O)c1CCN1CCC(c3noc4cc(F)ccc34)CC1)CCCC2O (centres undefined)
inactive: [9] | [4] | [5] | [6] | [7]

CN(CC[C@@H](Oc1ccc(C(F)(F)F)cc1)c1ccccc1)CC(=O)O
inactive: [9] | [4] | [5] | [6] | [7]

c1ccc2c(c1)CCC[C@H]2Nc1nc2ccccc2[nH]1
inactive: [9] | [4] | [5] | [6] | [7]

Cc1cccc(/C=C/c2ccccc2)n1
inactive: [9] | [4] | [5] | [6] | [7]

COc1cc2nc(N3CCN(C(=O)OCc4ccccc4)C(C(=O)NC(C)(C)C)C3)nc(N)c2cc1OC (centres undefined)
inactive: [9] | [4] | [5] | [6] | [7]

OC[C@H]1O[C@@H](n2cnc3c(NC4CCCCC4)ncnc32)[C@H](O)[C@@H]1O
inactive: [9] | [4] | [5] | [6] | [7]

O=[N+]([O-])c1ccc(CSc2ncnc3c2ncn3[C@@H]2O[C@H](CO)[C@@H](O)[C@H]2O)cc1
inactive: [9] | [4] | [5] | [6] | [7]

CNC(=O)[C@H]1O[C@@H](n2cnc3c(NCc4cccc(I)c4)ncnc32)[C@H](O)[C@@H]1O
inactive: [9] | [4] | [5] | [6] | [7]

Fc1cccc(/C=N/N=C/c2cccc(F)c2)c1
inactive: [9] | [4] | [5] | [6] | [7]

Nc1nc(SCc2ccc([N+](=O)[O-])cc2)c2ncn([C@@H]3O[C@H](CO)[C@@H](O)[C@H]3O)c2n1
inactive: [9] | [4] | [5] | [6] | [7]

CCCCCCCCc1ccc(-c2ccc(C(=O)O)cc2)cc1
inactive: [9] | [4] | [5] | [6] | [7]

Nc1nc(Cl)nc2c1ncn2[C@@H]1O[C@H](CO)[C@@H](O)[C@H]1O
inactive: [9] | [4] | [5] | [6] | [7]

N#C/C(=C\c1ccc(-c2cc(Cl)ccc2Cl)o1)C(=O)Nc1cccc2ncccc12
inactive: [9] | [4] | [5] | [6] | [7]

CC(N)(Cc1ccc(O)cc1)C(=O)O (centres undefined)
inactive: [9] | [4] | [5] | [6] | [7]

CC(COc1ccc(/C=C/c2ccccc2)cc1)[N+](C)(C)C (centres undefined)
inactive: [9] | [4] | [5] | [6] | [7]

O=C(c1ccc2c(c1)OCCO2)N1CCCCC1
inactive: [9] | [4] | [5] | [6] | [7]

Clc1ccc(N2CCN(Cc3cc4ccccn4n3)CC2)cc1
inactive: [9] | [4] | [5] | [6] | [7]

NC(=S)c1ccc[n+]([C@@H]2O[C@@H](COP(=O)([O-])OP(=O)(O)OC[C@H]3O[C@@H](n4cnc5c(N)ncnc54)[C@H](OP(=O)(O)O)[C@@H]3O)C(O)C2O)c1 (some centres undefined)
inactive: [9] | [4] | [5] | [6] | [7]

CNC(=O)[C@H]1O[C@@H](n2cnc3c(NCc4ccc(N)cc4)ncnc32)[C@H](O)[C@@H]1O
inactive: [9] | [4] | [5] | [6] | [7]

CC(=O)SC1CC2=CC(=O)CC[C@]2(C)C2CC[C@@]3(C)C(CC[C@@]34CCC(=O)O4)C12 (some centres undefined)
inactive: [9] | [4] | [5] | [6] | [7]

CSc1nc(N)c2ncn([C@@H]3O[C@H](COP(=O)(O)OP(=O)(O)O)C(O)[C@H]3O)c2n1 (some centres undefined)
inactive: [9] | [4] | [5] | [6] | [7]

Nc1nc2c(nc(Br)n2C2OC3COP(=O)(O)O[C@@H]3C2O)c(=O)[nH]1 (some centres undefined)
inactive: [9] | [4] | [5] | [6] | [7]

CCN1C(=O)C=CC1=O
inactive: [1] | [9] | [4] | [5] | [6] | [7]

COc1ccc2cc([S+]([O-])Cc3ncc(C)c(OC)c3C)nc2c1
inactive: [9] | [4] | [5] | [6] | [7]

Cc1nc2sccn2c(=O)c1CCN1CCC(=C(c2ccccc2)c2ccc(F)cc2)CC1
inactive: [9] | [4] | [5] | [6] | [7]

CCc1ccc2c(-c3cccc(Cl)c3)nc(=O)n(CC)c2n1
inactive: [9] | [4] | [5] | [6] | [7]

CN1C2CCCC1CC(NC(=O)c1nn(C)c3ccccc13)C2 (centres undefined)
inactive: [9] | [4] | [5] | [6] | [7]

OCC1O[C@H]([S-])[C@H](O)[C@@H](O)[C@@H]1O.[Au+] (some centres undefined)
inactive: [9] | [4] | [5] | [6] | [7]

Nc1ncnc2c1c(I)cn2[C@@H]1C[C@H](N)[C@@H](O)[C@H]1O
inactive: [9] | [4] | [5] | [6] | [7]

N[C@H](C(=O)O)[C@H]1C[C@@H]1C(=O)O
inactive: [9] | [4] | [5] | [6] | [7]

NCCNC(=O)c1ncsc1-c1cccc(F)c1
not listed: [3] | [8] | [10] | [11]
inactive: all other assays above

CN(C)CCCO[C@@H]1[C@H]2OC(C)(C)O[C@H]2O[C@@H]1[C@H](O)CO
inactive: [9] | [4] | [5] | [6] | [7]

COc1ccc(CCn2nnnc2C2(c3ccc(C)cc3)CC2)cc1
inactive: [9] | [4] | [5] | [6] | [7]
